In PubChem BioAssay one finds inhibition data, which are given here for 24 molecules.

Assay [1] in a line: StAR promoter reporter inhibitors, counter-screen for LRH-1 inverse agonist project, cell-based, luminescence, high throughput (AID 651611; in the data active = inhibition above about 28%). The following applies: StAR promoter luciferase reporter counterscreen, at 3.6 µM, hits give high values. For orientation: A counterscreen serves to expose hits that act by an unwanted route or on another target.
For assay [2], the target named is Nuclear receptor subfamily 5 group A member 2 (Homo sapiens) (UniProt O00482). Put plainly: NR5A2 activity suppression in reporter cells – cell-based, luminescence, confirmation (AID 651613).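 Also: HEK293T cells co-transfected with LRH-1 and StAR promoter luciferase reporter; 0% = vehicle wells and 100% = parental cells lacking receptor.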 Conditions: cell-based LRH-1 luciferase reporter, inverse agonism; at 3.6 µM; hits give high values. For orientation: A reporter such as luciferase makes a cellular process visible.

Assay [3] has as its target Steroidogenic factor 1 (Homo sapiens) (UniProt Q13285). Put plainly: inverse agonism at SF1 nuclear receptor – cell-based, luminescence, high throughput, counter-screen for LRH-1 inverse agonist project (AID 651614; in the data active = inhibition above about 44%;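 also: cells cotransfected with StAR promoter reporter and SF1 expression vector; 0% = vehicle on cells with receptor and 100% = vehicle on cells lacking receptor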). The following applies: cell-based SF1 luciferase reporter, at 3.6 µM, hits give high values.
Assay [4] is described as follows: compounds suppressing VP16-driven luciferase signal – cell-based, luminescence, high throughput, counter-screen for LRH-1 inverse agonist project (AID 651615; in the data active = inhibition above about 33%). Conditions: Gal4-VP16 luciferase reporter cells, at 3.6 µM, hits give high values.

What is called inhibition is the change of the read-out against control, counted positive when it falls.

Unmarked numbers belong to inactive results. The source made the active and inactive calls. Rule as the data show it, unless noted: active = inhibition above about 42%; inactive = the rest.

Sequence of Nuclear receptor subfamily 5 group A member 2 (Homo sapiens) (O00482 whole entry, looked up): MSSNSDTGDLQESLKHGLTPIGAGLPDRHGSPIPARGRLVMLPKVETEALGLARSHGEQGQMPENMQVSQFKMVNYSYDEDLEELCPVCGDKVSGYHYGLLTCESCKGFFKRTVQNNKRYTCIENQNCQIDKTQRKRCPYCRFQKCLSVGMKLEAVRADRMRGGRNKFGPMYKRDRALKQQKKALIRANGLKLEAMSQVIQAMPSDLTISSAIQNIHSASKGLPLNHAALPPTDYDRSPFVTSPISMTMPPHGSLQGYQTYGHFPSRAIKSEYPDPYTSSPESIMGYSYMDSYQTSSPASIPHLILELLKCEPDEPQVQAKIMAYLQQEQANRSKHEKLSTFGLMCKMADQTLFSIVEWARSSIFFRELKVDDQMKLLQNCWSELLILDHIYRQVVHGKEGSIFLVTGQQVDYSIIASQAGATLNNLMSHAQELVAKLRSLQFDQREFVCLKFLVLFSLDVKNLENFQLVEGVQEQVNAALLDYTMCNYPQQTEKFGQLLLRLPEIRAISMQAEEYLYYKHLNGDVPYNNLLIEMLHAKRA
Sequence of Steroidogenic factor 1 (Homo sapiens) (Q13285 whole entry, looked up, the tested form may be a part): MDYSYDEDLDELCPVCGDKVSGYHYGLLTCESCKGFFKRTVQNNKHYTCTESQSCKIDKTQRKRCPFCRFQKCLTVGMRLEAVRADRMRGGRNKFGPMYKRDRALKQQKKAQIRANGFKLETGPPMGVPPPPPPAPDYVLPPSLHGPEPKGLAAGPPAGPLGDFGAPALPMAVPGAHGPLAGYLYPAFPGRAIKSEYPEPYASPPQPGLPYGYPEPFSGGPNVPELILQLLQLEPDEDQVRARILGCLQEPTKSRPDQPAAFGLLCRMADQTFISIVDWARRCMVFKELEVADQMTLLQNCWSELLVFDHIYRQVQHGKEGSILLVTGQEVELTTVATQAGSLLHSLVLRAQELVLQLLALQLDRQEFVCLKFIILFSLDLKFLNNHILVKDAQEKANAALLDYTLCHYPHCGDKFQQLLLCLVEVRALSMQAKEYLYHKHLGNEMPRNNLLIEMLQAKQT

As to `Cc1ccc(SCC(=O)Nc2ccc(N3CCOCC3)cc2)c(C)c1`, the inhibition in assay [1] is 16.4%; in assay [2], 63.3% (active); in assay [3], 56.5% (active); in assay [4] it was -1.3%.
As for `CCOCC(=O)Nc1cccc(C(=O)OCC)c1`, the inhibition in assay [1] is -6.06%; in assay [2] it was 36.9%; in assay [3] it was 28.2%; in assay [4], 2.72%.
As to `Cc1ccc(S(=O)(=O)Oc2ccccc2/C=N/NC(N)=S)cc1`, the inhibition in assay [1] is 42.5% (active); in assay [2], 70.6% (active); in assay [3] it was 66.8% (active); in assay [4], 47.2% (active).
On to `O=C(Nc1ccc(NC(=O)c2ccc([N+](=O)[O-])o2)cc1Cl)c1ccco1`, for which the inhibition in assay [1] was 19.6%; in assay [2] it was 59.8% (active); in assay [3], 73% (active); in assay [4] it was -20.2%.
On to `COc1ccccc1Cc1c(-c2ccc(OC)c(OC)c2)nc2c3ccccc3ccn12`, for which the inhibition in assay [1] is 8.86%; in assay [2], 40.2%; in assay [3], 32%; in assay [4], -1.36%.
With `CCOC(=O)c1ccc(N2CCN(C(=O)c3ccccc3)CC2)c(NC(=O)c2ccco2)c1`, the inhibition in assay [1] was 26.2%; in assay [2], 38.6%; in assay [3], 40.9%; in assay [4] it was -26.2%.
In the case of `CN1CCN(/N=C/c2nc(-c3cccc([N+](=O)[O-])c3)n3ccccc23)CC1`, the inhibition is -4.33% in assay [1], 38.9% in assay [2], 42.2% in assay [3] and 3.29% in assay [4].
The corresponding values for `O=C(Sc1cccc2cccnc12)c1ccccc1Br` are 86.8% (active), 92.1% (active), 85.5% (active) and 88% (active).
`O=C(c1ccc([N+](=O)[O-])o1)N1CCN(c2nc3c(F)cc(F)cc3s2)CC1`: the inhibition in assay [1] is -14.9%; in assay [2], 60.2% (active); in assay [3], 60.4% (active); in assay [4], -0.11%.
Consider `Cc1onc(-c2c(F)cccc2Cl)c1C(=O)Oc1ccccc1`, for which the inhibition was -12.8% in assay [1], 41.9% (active) in assay [2], 33.8% in assay [3] and 11.2% in assay [4].
For the molecule `Cc1cc(C)n(-c2nc(Nc3ccccc3C(F)(F)F)nc(-n3nc(C)cc3C)n2)n1`, the inhibition in assay [1] is 20.8%; in assay [2], 21.6%; in assay [3], 24.5%; in assay [4], -0.49%.
For the molecule `COc1cc2c(cc1OC)C(c1ccc(-c3ccc(Cl)cc3Cl)o1)=NCC2`, the inhibition was 36.4% (active) in assay [1], 58.4% (active) in assay [2], 61% (active) in assay [3] and 62.5% (active) in assay [4].
On to `CC(=O)Nc1ccc(NC(=O)CSc2nnc(-c3cc4ccccc4o3)n2C)cc1`, for which the inhibition is -0.36% in assay [1], 42.7% (active) in assay [2], 43.9% (active) in assay [3] and -5.84% in assay [4].
Regarding `O=C(Cc1ccc(Cl)cc1Cl)Nc1ccncc1Cl`, the inhibition in assay [1] was 16.4%; in assay [2], 65.9% (active); in assay [3] it was 70% (active); in assay [4], 47.1% (active).
For `CN(C)c1ccc(NC(=O)CN2CCC(NC(=O)C3CCCCC3)CC2)cc1`, the inhibition was 12.2% in assay [1], 62.6% (active) in assay [2], 54.1% (active) in assay [3] and -3.68% in assay [4].
As for `CC1(C)Cc2ccccc2/C(=C/C(=O)c2ccccc2)N1`, the inhibition in assay [1] was 0.1%; in assay [2] it was 39%; in assay [3], 36.2%; in assay [4] it was 15.6%.
The corresponding values for `COc1ccc(NC(=O)CSc2nc(O)cc(=O)n2-c2ccccc2OC)cc1` are 4.7%, 47.5% (active), 38.3% and 2.37%.
The corresponding values for `CCN1C(=O)c2cccc3c(NC(=O)c4ccc(S(=O)(=O)N(C)C)cc4)ccc1c23` are 39% (active), 47.9% (active), 46.2% (active) and -41.4%.
In the case of `CC(=O)c1ccc(NC(=O)COc2ccccc2C(=O)Nc2ccccc2)cc1`, the inhibition was 5.25% in assay [1], 54.9% (active) in assay [2], 45.9% (active) in assay [3] and -21.9% in assay [4].
With `CSc1ccc(CNc2cccc3ccccc23)cc1`, the inhibition in assay [1] was 3.79%; in assay [2], 35.3%; in assay [3], 24.7%; in assay [4] it was -39.8%.
As for `O=C(Nc1cc(C(F)(F)F)cc(C(F)(F)F)c1)O[C@@H]1c2ccccc2[C@@H]2Cc3csc[n+]3[C@H]12`, the inhibition in assay [1] was 15.6%; in assay [2], 60% (active); in assay [3] it was 58.4% (active); in assay [4], 4.96%.
Taken in the same sequence, the figures for `CCN1C(=O)c2cccc3c(S(=O)(=O)Nc4ccccc4O)ccc1c23` were 38.4% (active), 34.1%, 36.2% and -88.6%.
Taken in the same sequence, the figures for `Cc1ccc(NC(=O)c2ccc([N+](=O)[O-])o2)c(C)c1` were 11.1%, 54.7% (active), 54.6% (active) and -6.21%.
`Cc1cc(Cl)ccc1NC(=O)CN1C(=O)C(=O)N(C2CCCC2)C1=O`: the inhibition in assay [1] was 5.58%; in assay [2], 50.9% (active); in assay [3], 43.8% (active); in assay [4], 1.38%.
